Calls of active or inactive are those of the source. How the calls were made is not given here.
tested on: 80kDa SH; assay: serine hydrolase inhibition in mouse brain membranes, late-stage follow-up, selectivity assay for DAGLb inhibitor project, biochemical, gel-based competitive ABPP, fluorescence, set 2 (AID 602323); conditions: mouse brain membrane, at 1 µM, hits give high values

inhibition, active:
O=C(N1CCCCC1Cc1ccccc1)n1cc(-c2cc(F)cc(F)c2)nn1 (centres undefined) 80%, O=C(N1CCCCC1Cc1ccccc1)n1ncc(-c2ccc(OC(F)(F)F)cc2)n1 (centres undefined) 50%, O=C(N1CCCCC1Cc1ccccc1)n1cc(-c2ccccc2-c2ccccc2)nn1 (centres undefined) 80%, CC(C)(C)OC(=O)NCCCCCN(CCc1ccccc1)C(=O)n1cc(-c2ccc(OC(F)(F)F)cc2)nn1 80%, O=C(N1CCCCC1Cc1ccccc1)n1cc(-c2ccc(Br)cc2)nn1 (centres undefined) 50%, CC(C)CN(CCc1ccccc1)C(=O)n1cc(-c2ccc(OC(F)(F)F)cc2)nn1 80%, O=C(N(CCc1ccccc1)Cc1ccco1)n1cc(-c2ccc(OC(F)(F)F)cc2)nn1 80%

inhibition, inactive:
O=C(N1CCCCC1Cc1ccccc1)n1cc(-c2ccc(-c3ccccc3OC(F)(F)F)cc2)nn1 (centres undefined) 10%, O=C(N1CCCCC1Cc1ccccc1)n1cc(-c2ccc(-c3cccc(C(F)(F)F)c3)cc2)nn1 (centres undefined) 0%, O=C(c1ccc(-c2ccc(-c3cn(C(=O)N4CCCCC4Cc4ccccc4)nn3)cc2)cc1)N1CCCCC1 (centres undefined) 40%, O=C(N1CCCCC1Cc1ccccc1)n1ncc(C(O)(c2ccccc2)c2ccccc2)n1 (centres undefined) 20%, O=C(c1ccc(-c2cn(C(=O)N3CCCCC3Cc3ccccc3)nn2)cc1)N1CCCCC1 (centres undefined) 20%, O=C(N1CCCCC1Cc1ccccc1)n1cc(-c2ccc(-c3ccccc3CO)cc2)nn1 (centres undefined) 5%, O=C(N1CCCCC1Cc1ccccc1)n1cc(-c2ccc(-c3cccc(CO)c3)cc2)nn1 (centres undefined) 10%, O=C(N1CCCCC1Cc1ccccc1)n1cc(-c2ccc(-c3ccccc3C(F)(F)F)cc2)nn1 (centres undefined) 0%, O=C(N1CCCCC1Cc1ccccc1)n1cc(-c2ccc(-c3ccc(OC(F)(F)F)cc3)cc2)nn1 (centres undefined) 0%, O=C(N1CCCCC1Cc1ccccc1)n1cc(-c2ccc(-c3ccc(C(F)(F)F)cc3)cc2)nn1 (centres undefined) 0%, Cc1ccccc1-c1ccc(-c2cn(C(=O)N3CCCCC3Cc3ccccc3)nn2)cc1 (centres undefined) 0%, O=C(N1CCCCC1Cc1ccccc1)n1cc(-c2ccc(-c3ccoc3)cc2)nn1 (centres undefined) 20%, O=C(N1CCCCC1Cc1ccccc1)n1cc(-c2cccc(-c3ccccc3)c2)nn1 (centres undefined) 0%, O=C(N1CCCCC1Cc1ccccc1)n1cc(-c2ccc(-c3ccc4c(c3)OCO4)cc2)nn1 (centres undefined) 0%, O=C(N1CCCCC1Cc1ccccc1)n1cc(-c2ccc(OC(F)(F)F)cc2)nn1 (centres undefined) 20%, COc1ccccc1-c1ccc(-c2cn(C(=O)N3CCCCC3Cc3ccccc3)nn2)cc1 (centres undefined) 0%, O=C(N1CCCCC1Cc1ccccc1)n1cc(-c2ccc(-c3ccccc3Cl)cc2)nn1 (centres undefined) 0%
